# Shown are actives, neighbours in structure and some others; about 14% of the full set was active somewhere.
# HADH2 inh – inhibitors of human HADH2 dehydrogenase; recombinant HADH2, NADH fluorescence, beta-hydroxybutyryl-CoA; 73,000 compounds, 3.4% hits; Q99714; Potency, µM (series often up to 57.1 µM), for inactives: at the top dose activity change, negative = inhibition, most hits filed as inhibitors; further: potency means the concentration at half of the fitted maximal effect; on the % scale 0 is the no-effect control and ±100 the full control effect; nearly all actives have a fitted effect of over 60% in size
# Target sequence (Q99714 whole entry, looked up, one chain of several): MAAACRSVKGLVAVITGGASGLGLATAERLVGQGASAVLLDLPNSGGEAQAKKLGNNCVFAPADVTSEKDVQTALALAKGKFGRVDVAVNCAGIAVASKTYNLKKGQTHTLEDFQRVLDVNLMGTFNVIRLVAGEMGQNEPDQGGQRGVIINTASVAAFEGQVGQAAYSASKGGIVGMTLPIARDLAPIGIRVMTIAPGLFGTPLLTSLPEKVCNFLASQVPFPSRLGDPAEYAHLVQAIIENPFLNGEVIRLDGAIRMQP
#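 Activity measured as NADH fluorescence gain (360/450 nm), taken as the change between first and last reads of a 4-min kinetic run. Conditions: pH 9.0 Tris buffer, 20 nM E. coli-expressed His-tagged enzyme, 1 mM NAD+, 90 uM beta-hydroxybutyryl-CoA; 15-min compound preincubation.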
# 4-MU autofl – compounds fluorescent in 4-MU spectral region; compound autofluorescence, 340/450 nm, 4-MU equivalents; stronger effect = higher value; max dye-equivalent concentration, M; 59,000 compounds, 11% hits; in the data active means max dye-equivalent concentration above about 10 nM; inconclusive means mostly about 1.1 nM to 9.6 nM
#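 Compounds in 100 mM Tris, pH 8.0, sat 15 min at room temperature before fluorescence was read at 340 nm excitation/450 nm emission; a per-plate six-point 4-MU standard curve converted signals to dye-equivalent concentration at each compound concentration.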
# HSD17B inhib – HSD17B dehydrogenase inhibition; recombinant HSD17B10, NADH fluorescence kinetic; Potency, µM (top dose mostly 57.1 µM), inactives show at the top dose activity change, negative = inhibition, hits mostly inhibitors; 75,000 compounds, 7.6% hits; AID 893;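 further: the protocol describes HADH2 (HSD17B10) and not the HSD17B4 of the title; potency means the concentration at half of the fitted maximal effect; on the % scale 0 is the no-effect control and ±100 the full control effect; nearly all actives have a fitted effect of over 70% in size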
#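 Enzyme plus compound, 15 min room temperature; substrate mix added (NAD+ 1 mM, beta-hydroxybutyryl-CoA 90 uM final); plates read kinetically for NADH fluorescence. HADH2 was His-tagged, E. coli-derived, 20 nM.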
# CRE-bla Fsk – modulators of forskolin-stimulated CRE signaling in CHO cells; CHO CRE-bla reporter (cAMP response element driving beta-lactamase), forskolin EC10, beta-lactamase ratio; Potency, µM (highest dose often 38.2 µM), for inactives: at the top dose activity change, negative = inhibition, most hits filed as activators; 71,000 compounds, 2.5% hits; AID 662; active means well fitted activation curve with a large enough effect in the signal ratio, with a control signal flat, not every such curve was filed as active; inconclusive means small, poorly fitted or top-dose-only effect, or effect the other way, or a change in a side signal; the % refers to the signal ratio; further: potency means the concentration at half of the fitted maximal effect; % of control where 0% means no effect
#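 CRE-bla CHO reporter cells treated with compound titration plus EC10 NKH 477 (water-soluble forskolin), incubated 3 h at 37 °C; CCF4 loading 2 h at room temperature, 460/530 nm emission ratio read, AC50 values derived for positive or negative modulators.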
# AID923 – qHTS Assay for Allosteric/Competitive Inhibitors of Caspase-1: Spectroscopic Profiling in AFC Spectral Region | compound fluorescence, AFC spectral region (405/520 nm) | Potency, µM (series often up to 57.5 µM), for inactives: at the top dose fluorescence increase, hits mostly activators | 75,000 compounds, 1.1% hits; further: potency means the concentration at half of the fitted maximal effect; 0% is about no effect
#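 Titrations up to 57 uM read every 20 sec for 3 min (405/520 nm) with 50 nM caspase 1 and 5 uM Ac-WEHD-AFC, pH 7.5 HEPES buffer. Fluorescence-vs-time intercept gave baseline, scaled against on-plate AFC standard.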
# A350 fluor – compound fluoresces in the Alexa 350 spectral region. Compound autofluorescence, 340/450 nm, Alexa 350 dye-equivalents; stronger effect = higher value. max dye-equivalent concentration, M. 59,000 compounds, 11% hits. AID 590; in the data active means max dye-equivalent concentration above about 10 nM; inconclusive means mostly about 1.1 nM to 9.6 nM
# An asterisk follows results filed as active; i = inactive; u = inconclusive; x = no result given; [ ] = remark or other dose. Unless noted, the call rests on the fitted dose curve; in most records, active means well fitted curve in the direction sought with a large enough effect; inconclusive means small, poorly fitted or top-dose-only effect, or another doubt; inactive means no such curve, though single readings can be large; an effect the other way counts as inactive or inconclusive.
SMILES,HADH2 inh,4-MU autofl,HSD17B inhib,CRE-bla Fsk,AID923,A350 fluor
CCOC(=O)c1[nH]c2ccc(OCC)cc2c1NC(=O)CN1CCC2(CC1)OCCO2,u,1.1e-07M*,32µM*,u,-2%,1.4e-07M*
c1cncc(-c2nc3ccccc3o2)c1,-13%,i,20µM*,u,-1%,i
COC(=O)Nc1ccc2c(c1)N(C(=O)CCN1CCOCC1)c1ccccc1S2,-5%,5e-08M*,-1%,u,0%,5.7e-08M*
CC(=O)Nc1ccc2oc(-c3ccccc3Br)nc2c1,-3%,u,13µM*,9%,0%,u
CC(C)C(c1nnnn1Cc1ccco1)N1CCN(c2cccc(Cl)c2)CC1 (stereo unspecified),-3%,i,-2%,u,-3%,i
COc1ccc(-c2cc(C(F)(F)F)n3nc(C(=O)N4CCCC4)cc3n2)cc1,6%,x,7.9µM*,14%,0%,x
Cc1cc(C)c(S(=O)(=O)Nc2ccccc2C(=O)O)cc1C,u,x,u,x,4%,x
COc1ccc(C)cc1Nc1cc(C)nc2ncnn12,-5%,x,0%,14%,-3%,x
C=C(C)C(=O)OCCCCCCCCCC,-1%,x,6%,-2%,3%,x

# Bioassay records (PubChem BioAssay)
